ERAP1 inh – blocks human ERAP1 aminopeptidase activity. AID 652197. inhibition, % at 10.7 µM. Q9NZ08. 340,000 tested, 0.15% active. recombinant ERAP1, Leu-AMC fluorescence, 60 min;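 active means mean replicate inhibition of at least 30%, or all replicates individually reaching that 30% level; inactive means mean below 30% and not every replicate reaching it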;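 further: 0% = neutral control wells and 100% = L-leucinethiol positive control wells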
Target sequence (Q9NZ08 whole entry, looked up): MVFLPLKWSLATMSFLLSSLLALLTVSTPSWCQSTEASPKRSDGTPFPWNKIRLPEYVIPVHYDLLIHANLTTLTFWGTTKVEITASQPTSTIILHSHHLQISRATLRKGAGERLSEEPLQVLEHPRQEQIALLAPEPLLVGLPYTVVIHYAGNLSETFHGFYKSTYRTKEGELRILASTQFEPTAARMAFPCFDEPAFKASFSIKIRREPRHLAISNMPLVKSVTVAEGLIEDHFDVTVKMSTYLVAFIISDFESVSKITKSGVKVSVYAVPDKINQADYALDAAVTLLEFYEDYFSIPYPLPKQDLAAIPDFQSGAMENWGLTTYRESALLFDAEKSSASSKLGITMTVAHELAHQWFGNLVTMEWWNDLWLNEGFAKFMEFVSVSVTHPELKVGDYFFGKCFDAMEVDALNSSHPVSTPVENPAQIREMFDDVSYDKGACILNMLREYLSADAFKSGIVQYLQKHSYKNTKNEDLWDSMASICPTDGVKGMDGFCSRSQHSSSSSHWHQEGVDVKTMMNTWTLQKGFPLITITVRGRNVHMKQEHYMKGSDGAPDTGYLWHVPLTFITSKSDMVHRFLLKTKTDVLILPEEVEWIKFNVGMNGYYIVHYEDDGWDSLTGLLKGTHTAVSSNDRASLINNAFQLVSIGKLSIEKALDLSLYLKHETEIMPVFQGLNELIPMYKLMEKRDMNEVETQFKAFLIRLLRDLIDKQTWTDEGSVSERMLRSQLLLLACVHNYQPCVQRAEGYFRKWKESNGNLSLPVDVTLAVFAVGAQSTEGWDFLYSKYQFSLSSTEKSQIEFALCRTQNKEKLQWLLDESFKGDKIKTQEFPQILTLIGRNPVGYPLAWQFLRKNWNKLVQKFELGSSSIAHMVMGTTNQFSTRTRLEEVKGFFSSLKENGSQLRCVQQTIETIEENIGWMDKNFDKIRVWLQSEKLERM
MLL AF4-AF9 inh – blocks AF4 peptide binding to human AF9. 350,000 tested, 0.47% active. inhibition, % at 10 µM. AlphaScreen, biotin-AF4 peptide binding to FLAG-AF9. P42568;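 active means every replicate reaching a set inhibition limit, whatever the replicate mean, cut at about 25% in these data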;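 further: 0% = plate neutral control median and 100% = total signal loss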
DENV2 CPE – DENV2-induced cell death inhibition. DENV2-infected cells, cytopathic effect rescue, plate reader. CPE inhibition, % at 9.99 µM. 350,000 tested, 1.7% active. AID 651640; in the data active means CPE inhibition above about 20%, passing the limit was not always enough; tested in BHK-21 cells;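 further: 0% = median of neutral control wells and 100% = median of positive control wells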
FGF22 binding – binders of recombinant human FGF22 by thermal shift; AID 651658; activity (Tm shift, normalised), % at 9.99 µM; SYPRO orange fluorescence; percent of sucrose octasulfate shift, DMSO zero; 340,000 tested, 1.5% active; Q9HCT0;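 active means mean Tm shift, scaled 0 neutral to 100 positive control, at about 1.3% or above, every replicate too, limit read from the data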
RAD52 inh – blocks human RAD52 DNA annealing; P43351; recombinant RAD52 DNA annealing, FRET fluorescence; inhibition, % at 18.7 µM; 360,000 tested, 0.46% active; AID 651710;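 active means every replicate showing at least 50% inhibition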
* = called active by the depositor. A selection: hits, their analogues and other compounds. The true share with any hit is near 4%.

How did COc1ccc2c(c1)CCc1c(C(=O)Nc3ccn(Cc4ccc(C)cc4)n3)noc1-2 do in these assays?
ERAP1 inh: 0; MLL AF4-AF9 inh: 0; DENV2 CPE: 12; FGF22 binding: 28*; RAD52 inh: -8

How did COc1ccc(C(O)c2nc(-c3cc(F)cc(F)c3)cs2)cc1 (stereo not drawn) do in these assays?
ERAP1 inh: -1; MLL AF4-AF9 inh: 0; DENV2 CPE: -7; FGF22 binding: 0; RAD52 inh: -29

How did Cc1noc(C)c1NC(=O)N(C)C[C@@H]1Oc2ccc(NS(=O)(=O)c3cccs3)cc2C(=O)N([C@H](C)CO)C[C@@H]1C do in these assays?
ERAP1 inh: 0; MLL AF4-AF9 inh: -12; DENV2 CPE: 2; FGF22 binding: 0; RAD52 inh: -5

What do the screens show for `C[C@@H]1CN([C@H](C)CO)C(=O)c2cccc(NC(=O)Nc3ccc(F)cc3)c2O[C@H]1CN(C)Cc1ccc(C(F)(F)F)cc1`?
ERAP1 inh: -1; MLL AF4-AF9 inh: 4; FGF22 binding: 0; RAD52 inh: 16

What do the screens show for `Cc1ccc(C23OCCN2CCn2nc4ccccc4c23)cc1` (stereo not drawn)?
MLL AF4-AF9 inh: -7; DENV2 CPE: 74*; FGF22 binding: 0; RAD52 inh: 4

What do the screens show for `COc1ccc(NC(=O)Nc2ccc3c(c2)C(=O)N([C@@H](C)CO)C[C@H](C)[C@@H](CN(C)S(=O)(=O)c2ccc(OC)cc2)O3)cc1`?
ERAP1 inh: 3; MLL AF4-AF9 inh: 5; DENV2 CPE: -2; FGF22 binding: 0; RAD52 inh: -7

How did O=S(=O)(c1ccccc1)N1CCCCN2[C@H](CO)[C@H](c3ccc(-c4ccccc4F)cc3)[C@H]2C1 do in these assays?
ERAP1 inh: 0; MLL AF4-AF9 inh: 1; DENV2 CPE: 1; FGF22 binding: 0; RAD52 inh: 52*

How did O=C(C[C@H]1CC[C@@H](NS(=O)(=O)c2cccc(F)c2)[C@H](CO)O1)N1CCCCC1 do in these assays?
ERAP1 inh: -3; MLL AF4-AF9 inh: -1; DENV2 CPE: 25*; FGF22 binding: 0; RAD52 inh: 4

Results for C[C@H](CO)N1C[C@H](C)[C@H](CN(C)Cc2ccc(-c3ccccc3)cc2)Oc2ccc(NS(=O)(=O)c3cccs3)cc2CC1=O ?
ERAP1 inh: 4; MLL AF4-AF9 inh: -1; DENV2 CPE: 51*; FGF22 binding: 0; RAD52 inh: -8

Results for CCOC(=O)c1ccc(NC(=O)C2=C(C)Nc3nc(CCCO)nn3C2c2cccc(C)c2)cc1 (stereo not drawn) ?
ERAP1 inh: -3; MLL AF4-AF9 inh: 0; DENV2 CPE: 73*; FGF22 binding: 0; RAD52 inh: -12

What do the screens show for `C[C@H](CO)N1C[C@H](C)[C@@H](CN(C)Cc2ccc(C(F)(F)F)cc2)Oc2c(NC(=O)Nc3ccc(F)cc3)cccc2C1=O`?
ERAP1 inh: 0; MLL AF4-AF9 inh: 3; DENV2 CPE: 69*; FGF22 binding: 0; RAD52 inh: 18

What do the screens show for `O=C(Cc1c[nH]c2ccccc12)NCc1ccco1`?
ERAP1 inh: 6; MLL AF4-AF9 inh: 0; DENV2 CPE: 9; FGF22 binding: 43*; RAD52 inh: -14

What do the screens show for `O=C(Nc1ccccc1)Nc1cccc(C(F)(F)F)c1`?
ERAP1 inh: -1; MLL AF4-AF9 inh: 1; DENV2 CPE: 3; FGF22 binding: 44*; RAD52 inh: -13

How did COc1cc2c(cc1OC)CN(C(=O)[C@H]1[C@@H]3C(=O)O[C@@H](c4ccccc4)[C@@H](c4ccccc4)N3[C@@H](c3ccccc3OCCO)[C@]13C(=O)Nc1ccc(C#CC4=CCCCC4)cc13)CC2 do in these assays?
ERAP1 inh: 0; MLL AF4-AF9 inh: -1; DENV2 CPE: 7; FGF22 binding: 0; RAD52 inh: -37

What do the screens show for `CO[C@@H]1CN(C)C(=O)c2cc(NC(=O)C3CC3)ccc2OC[C@H](C)N(C(=O)c2ccccc2F)C[C@@H]1C`?
ERAP1 inh: 1; MLL AF4-AF9 inh: 2; DENV2 CPE: 4; FGF22 binding: 0; RAD52 inh: -2

Results for O=C(Cc1ccccn1)N1CC2(C1)[C@@H](c1ccccc1)[C@H](CO)N2C(=O)c1ccncc1 ?
ERAP1 inh: -6; MLL AF4-AF9 inh: -4; DENV2 CPE: -2; FGF22 binding: 0; RAD52 inh: -248

How did COCC#Cc1cnc2c(c1)C(=O)N([C@@H](C)CO)C[C@@H](C)[C@@H](CN(C)C(=O)Nc1cccc(F)c1)O2 do in these assays?
ERAP1 inh: -1; MLL AF4-AF9 inh: -4; DENV2 CPE: -5; FGF22 binding: 0; RAD52 inh: -12

How did Cc1occc1C(=O)N/N=C/C1=C(N2CCOCC2)C(=C/c2ccc(Cl)cc2Cl)/CC1 do in these assays?
ERAP1 inh: 4; MLL AF4-AF9 inh: 2; DENV2 CPE: -6; FGF22 binding: 43*; RAD52 inh: inactive

Results for COCC(=O)N1CCCCN2[C@H](CO)[C@@H](c3ccc(C#Cc4ccc(OC)cc4)cc3)[C@@H]2C1 ?
ERAP1 inh: -1; MLL AF4-AF9 inh: -6; DENV2 CPE: 0; FGF22 binding: 0; RAD52 inh: 4

What do the screens show for `COc1ccc(CNCCC(c2ccccc2)c2ccc3c(c2)OCO3)cc1` (stereo not drawn)?
ERAP1 inh: 8; MLL AF4-AF9 inh: 25*; DENV2 CPE: -6; FGF22 binding: 0; RAD52 inh: 33

Results for C[C@@H]1CCCCO[C@H](CN(C)S(=O)(=O)c2cn(C)cn2)[C@@H](C)CN([C@H](C)CO)C(=O)c2cc(NC(=O)Nc3cccc4ccccc34)ccc2O1 ?
ERAP1 inh: -2; MLL AF4-AF9 inh: 4; DENV2 CPE: 5; FGF22 binding: 1.7*; RAD52 inh: 2

What do the screens show for `Cc1ccccc1-c1cnc2c(c1)C(=O)N([C@H](C)CO)C[C@@H](C)[C@@H](CN(C)C(=O)c1ccncc1)O2`?
ERAP1 inh: 0; MLL AF4-AF9 inh: -5; DENV2 CPE: 3; FGF22 binding: 0; RAD52 inh: 2

How did C[C@@H]1CN([C@H](C)CO)C(=O)c2cc(NC(=O)c3ccncc3)ccc2O[C@@H](C)CCCCO[C@H]1CN(C)C(=O)Nc1ccc(F)cc1 do in these assays?
ERAP1 inh: -2; MLL AF4-AF9 inh: 0; DENV2 CPE: 26*; FGF22 binding: 1; RAD52 inh: 15

What do the screens show for `C[C@H](CO)N1C[C@H](C)[C@@H](CN(C)C)OCCCC[C@H](C)Oc2ccc(NC(=O)c3ccncc3)cc2C1=O`?
ERAP1 inh: 0; MLL AF4-AF9 inh: -7; DENV2 CPE: 65*; FGF22 binding: 0; RAD52 inh: -19

How did COCC(=O)N1CCC2(CC1)CN(C(=O)Cc1ccccc1)[C@H](CO)c1c2c2ccc(OC)cc2n1C do in these assays?
ERAP1 inh: -4; MLL AF4-AF9 inh: -1; DENV2 CPE: -1; FGF22 binding: 0; RAD52 inh: 16

Assay outcomes deposited in PubChem BioAssay by Broad Institute.
